Compounds with a hit are over-represented: about 4.6% of the library has one in this group of screens.
PfHsp90 yeast 2 – reduces growth (ATP signal) of yeast expressing P. falciparum Hsp90; S. cerevisiae expressing PfHsp90, BacTiter-Glo ATP, 48 h; yeast lacking PDR1 and PDR3 efflux regulators; AID 504621; inhibition, % at 9.4 µM; 310,000 compounds, 0.32% hits;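 active = every replicate shows inhibition above about 80%, whatever the replicate mean, limit read from the data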
tim23-1 inh – inhibits growth of tim23-1 mutant yeast | S. cerevisiae tim23-1 growth, BacTiter-Glo luminescence, 24 h | AID 463212 | 330,000 compounds, 1.3% hits | inhibition, % at 20 µM;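 active = growth inhibition of the mutant yeast at or above 50%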;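 note: temperature-sensitive mutant grown at 25 °C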
tim10-1 inh – tim10-1 yeast growth inhibition | S. cerevisiae tim10-1 ts strain growth, BacTiter-Glo, 24 h | inhibition, % at 20 µM | 330,000 compounds, 2.2% hits | AID 463190;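 active = inhibition of at least 40%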;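 note: mutant grown at 25 °C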
SKKanGAS inh – inhibitors of SKKanGAS S. pyogenes growth in kanamycin (SK-promoter or general growth effect). BacTiter-Glo, 6 h. inhibition, % at 7.5 µM. 300,000 compounds, 1.3% hits;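 active = mean replicate score, as percent of positive control median, at least 50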;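 note: strain carries kanamycin resistance gene driven by streptokinase promoter and grows in 40 µg/ml kanamycin; loss of luminescence reflects streptokinase promoter inhibition or plain growth inhibition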
TIM10 inh – inhibits growth of TIM10 yeast strain; S. cerevisiae TIM10 strain growth, BacTiter-Glo luminescence, 24 h; inhibition, % at 10 µM; 330,000 compounds, 1.4% hits;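 active = inhibition of 40% or more at the single tested concentration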;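 note: wild-type TIM10 isogenic control strain grown at permissive 25 °C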
NLRP3 yeast inh – blocks the NALP3 inflammasome reconstituted in yeast | Yeast reconstituted NLRP3/ASC/caspase-1, beta-gal luminescence, 24 h | inhibition, % at 10 µM | 330,000 compounds, 0.39% hits | AID 2825;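 active = inhibition of 50% or more; inactive = inhibition below 50%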
tim10-1 confirm – confirmation of tim10-1 mutant yeast growth inhibitors; shares compounds with tim10-1 inh; S. cerevisiae tim10-1 ts strain growth, BacTiter-Glo, 24 h; inhibition, % at 20 µM; 7,400 compounds, 56% hits; AID 463213;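 active = inhibition of yeast growth at or above a set limit in either of two repeat tests at 20 µM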;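 note: tim10-1 mutant grown at permissive 25 °C to find synthetic lethal compounds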
Each line names hits and unclear results; the compound was inactive in the other large screens (follow-up assays come after a bar, where shown).

Cc1ccc2cc(CN(CC3CCCO3)C(=S)Nc3ccccc3)c(=O)[nH]c2c1 (configuration not stated)	tim10-1 inh 44 | tim10-1 confirm inactive
Cc1sc2ncnc(N3CCCCC3C)c2c1C (configuration not stated)	tim10-1 inh 42 | tim10-1 confirm inactive
CCNC(=O)Nc1ccc(OC)cc1OC	none (no result: PfHsp90 yeast 2)
COc1cc(/C=N/NC(=O)c2sc3nc(C)cc(C)c3c2N)ccc1O	none
N/C(CCS(=O)(=O)c1ccc(Cl)cc1)=N\OC(=O)c1ccccc1C(F)(F)F	tim10-1 inh 64 | tim10-1 confirm 78
O=C(CCS(=O)(=O)c1ccc(Br)cc1)NC1CCCCCC1	none
Cc1ccc(NC(=O)CSC2=Nc3ccccc3C3CC=NN23)c(C)c1 (configuration not stated)	tim10-1 inh 44 | tim10-1 confirm inactive
COc1ccc(Nc2ncnc3c2cnn3Cc2ccccc2)cc1	tim10-1 inh 46.3 | tim10-1 confirm 34.0
CCCN(CCC)c1ncnc2nc[nH]c12	tim10-1 inh 45 | tim10-1 confirm inactive
COc1ccc2c(COC(=O)CNC(=O)C34CC5CC(CC(C5)C3)C4)cc(=O)oc2c1	tim10-1 inh 42.0 | tim10-1 confirm inactive
CN(C(=O)c1ccccc1C(=O)OCC(=O)Nc1ccc(OC(F)F)cc1)c1ccccc1	tim10-1 inh 42.8 (no result: SKKanGAS inh) | tim10-1 confirm inactive
CCn1cc(/C=N\NC(=O)Cc2ccc(Cl)cc2)cn1	none
O=c1c2ccccc2c(C=Nc2ccccc2O)c(O)n1-c1nccs1	none
Cc1nc(N2CCN(C(=O)COc3ccccc3)CC2)c2c(C)c(C)sc2n1	tim10-1 inh 41 | tim10-1 confirm inactive
CCN(CC)S(=O)(=O)c1cc(OC)ccc1N=Nc1ccc(O)c2ncccc12	PfHsp90 yeast 2 inconclusive, tim10-1 inh 44, SKKanGAS inh 68 | tim10-1 confirm 42
Cc1ccc(S(=O)(=O)N2CC(O)CC2C(=O)OCC(=O)c2ccccc2Cl)cc1C (configuration not stated)	none
CC(C)C(NS(=O)(=O)c1ccc2c(c1)Cc1cc(S(=O)(=O)NC(C(=O)O)C(C)C)ccc1-2)C(=O)O (configuration not stated)	none
OCC1(Cc2ccccc2)CCN(Cc2cnc(-c3ccc(Cl)cc3)nc2)CC1	tim10-1 inh 47 | tim10-1 confirm inactive
CCOc1ccc(N2C(=O)CC(NCCNc3ccc([N+](=O)[O-])cn3)C2=O)cc1 (configuration not stated)	tim10-1 inh 53.2 | tim10-1 confirm 28.5
Cc1cc2nccnc2cc1C	none (no result: tim23-1 inh, tim10-1 inh, SKKanGAS inh, TIM10 inh, NLRP3 yeast inh)
O=C(Nc1ccc(Cl)c(Cl)c1)Oc1ccc(NC(=O)c2ccco2)cc1	tim10-1 inh 43.7, SKKanGAS inh 71.7 | tim10-1 confirm inactive
CCCCCCCCCS(=O)(=O)N/N=C/c1cccc([N+](=O)[O-])c1	tim10-1 inh 42 (no result: PfHsp90 yeast 2) | tim10-1 confirm inactive
CCn1nc(C)c(C(=O)Nc2cc(Oc3cc(C)cc(C)c3)cc([N+](=O)[O-])c2)c1C	tim10-1 inh 43 | tim10-1 confirm 39
COc1cccc(/C=N/n2c(C3CCCCC3)n[nH]c2=S)c1O	tim10-1 inh 48.4 | tim10-1 confirm 32.9
CN1CCCN(S(=O)(=O)c2ccc(O)c(C(=O)O)c2)CC1	none
Cc1ccc(-c2cnc(C3CC3)o2)cc1S(=O)(=O)Nc1ccccc1	tim10-1 inh 41 | tim10-1 confirm inactive
O=C(Nc1ccc(NC(=O)c2ccncc2)cc1)c1ccncc1	none (no result: PfHsp90 yeast 2)
COc1ccc(-c2noc(C3CCCN(C(=O)CCc4ccccc4)C3)n2)cc1 (configuration not stated)	tim10-1 inh 42 (no result: PfHsp90 yeast 2) | tim10-1 confirm 33
Cc1[nH][nH]c(=O)c1C(c1ccc(-c2ccc(C(=O)O)cc2)o1)c1c(C)[nH][nH]c1=O	none (no result: tim23-1 inh, tim10-1 inh, SKKanGAS inh, TIM10 inh, NLRP3 yeast inh)
CCNC(=S)Nc1ccc(N(c2ccccc2)C(C)C)cc1	tim10-1 inh 42 | tim10-1 confirm inactive
O=C(c1cc2ccccc2oc1=O)N(c1ccc(Cl)cc1)C1C=CS(=O)(=O)C1 (configuration not stated)	none
COC(=O)C1=CN(Cc2ccc(OC)cc2)C=C(C(=O)OC)C1c1cc(OC)c(OC)c(OC)c1	none
Cc1ccc(C(=O)O/N=C(\c2ccccc2)c2cccnc2)cc1	tim10-1 inh 42 | tim10-1 confirm 36
Nc1nc2c(c(=O)[nH]1)C(c1cccc3ccccc13)C1=C(N2)c2ccccc2C1=O (configuration not stated)	none (no result: tim23-1 inh, tim10-1 inh, SKKanGAS inh, TIM10 inh, NLRP3 yeast inh)
N#C/C(=C/c1ccc(N2CCCCCC2)o1)c1ccc(Cl)cc1	PfHsp90 yeast 2 104, tim10-1 inh 47 | tim10-1 confirm inactive
Cc1ccc(-c2[nH]ncc2C(=O)c2ccc(Br)cc2)c(O)c1	tim10-1 inh 42.2 | tim10-1 confirm inactive
CC(C)(C)NC(=O)c1ccc(Sc2ccccc2)c([N+](=O)[O-])c1	tim10-1 inh 42 | tim10-1 confirm inactive
COc1cccc(CNC(=O)C(=O)N2CCC3(CC2)OCCN3S(=O)(=O)c2ccc(C)cc2)c1	none
O=C(NCc1ccco1)c1cccn2c(=O)c3sccc3nc12	tim10-1 inh 40 | tim10-1 confirm inactive
CCOC(=O)COn1c(=O)c(-c2cc3ccccc3o2)[n+]([O-])c2ccccc21	tim10-1 inh 44 (no result: PfHsp90 yeast 2) | tim10-1 confirm inactive
c1ccc2[nH]c(-c3cnco3)cc2c1	none
CCOC(=O)c1sc(=NC(=O)c2ccccc2Br)n(C)c1C	none
CCCCN(C(=O)Cc1ccc2c(c1)OCCO2)c1c(N)n(CCC)c(=O)[nH]c1=O	none (no result: SKKanGAS inh)
O=C(NC(=S)Nc1ccccc1Br)C1CCCC1	none
Cc1cccc(C2=NN(c3ccc(Br)cc3)[C@@H](C(=O)N3CCOC3=O)[C@@H]2c2ccc(Cl)cc2)c1	none (no result: SKKanGAS inh, NLRP3 yeast inh)
CC(=O)C1=C(C)OC(N)=C(C#N)C1c1cc2cccc(C)c2nc1Cl (configuration not stated)	tim10-1 inh 45.6 | tim10-1 confirm inactive
COc1cccc(C(=O)O/N=C(\N)c2ccccn2)c1	tim10-1 inh 40.2 | tim10-1 confirm 45.6
OC(CN1CC=C(/C=C/c2ccc(Br)cc2)CC1)c1ccccc1 (configuration not stated)	none
O=C(c1ccccc1Br)N1CCN(c2ccccc2)CC1	tim10-1 inh 85.5 (no result: PfHsp90 yeast 2) | tim10-1 confirm inactive
O=C(NCc1ccccn1)c1ccc(OC2CCN(Cc3ccc(F)cc3F)CC2)cc1	none
Cc1cccc2sc(N(CCCN(C)C)C(=O)c3ccc(C(=O)c4ccccc4)cc3)nc12	tim10-1 inh 42.6 | tim10-1 confirm inactive
O=c1c(Cl)c(N2CCN(c3ccc(F)cc3)CC2)cnn1C12CC3CC(CC(C3)C1)C2	tim10-1 inh 48 | tim10-1 confirm inactive
Cc1nc(N2CCCCC2)c2c(C)c(C(=O)Nc3ccc4c(c3)OCCO4)sc2n1	tim10-1 inh 46 | tim10-1 confirm 31
C/C(CC(=O)Nc1ccc(C)c(Cl)c1)=N\NC(=O)c1ccco1	tim10-1 inh 41 | tim10-1 confirm inactive
